# Results reported in the supplement of paper PMC12669797.
# Where a name gives a salt, the structure may show the parent alone. ± gives the standard deviation of the averaged measurements.
# How the values were obtained:
# ES2 = assay: cell viability relative to DMSO control (MTS) (fraction of DMSO control); higher = more viable cells / less growth inhibition; details: 10 µM; 48 h
# Outline: (§1)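 A 367-compound […] library was tested at a final concentration of 10 µM on TOV-21G and ES2 clear cell carcinoma cells (5000 cells per well, 96-well plates, pre-grown 24 h), with control wells receiving vehicle only. Following 48 h of exposure, CellTiter 96 AQueous One Solution was used as the manufacturer directs. This MTS assay gives cell viability as a fraction of the vehicle control.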
# TOV-21G = assay: as above; details: 10 µM; 48 h
# Outline: as §1
SMILES,cell viability (ES2),cell viability (TOV-21G)
C=CC[C@@H]1/C=C(\C)C[C@H](C)C[C@H](OC)[C@H]2O[C@@](O)(C(=O)C(=O)N3CCCC[C@H]3C(=O)O[C@H](/C(C)=C/[C@@H]3CC[C@@H](O)[C@H](OC)C3)[C@H](C)[C@@H](O)CC1=O)[C@H](C)C[C@@H]2OC,0.941,0.964
Cc1ccc(NC(=O)c2ccc(CN3CCN(C)CC3)cc2)cc1Nc1nccc(-c2cccnc2)n1 [imatinib mesylate],0.956,1.09
CNCCCN1c2ccccc2CCc2ccccc21 [desipramine hydrochloride],0.954,0.745
Ic1cccc(CSc2nnc(-c3ccncc3)o2)c1 [GSK-3 inhibitor II],1.09,1.19
Cc1cc(N)c2ccccc2[n+]1CCCCCCCCCC[n+]1c(C)cc(N)c2ccccc21 [Dequalinium],0.383,0.42
CC1(C)CCC(C)(C)c2cc(NC(=O)c3ccc(C(=O)O)cc3)ccc21 [tamibarotene],1.16,1.49
NCC(=O)Nc1ccc(-n2nc(C(F)(F)F)cc2-c2ccc3c(ccc4ccccc43)c2)cc1,1.04,1.21
C1=Cc2nc1cc1nc(c(-c3ccccc3)c3ccc(cc4ccc([nH]4)c2-c2ccccc2)[nH]3)C=C1,0.908,1.19
COc1ccc([C@@H]2Sc3ccccc3N(CCN(C)C)C(=O)[C@@H]2OC(C)=O)cc1 [Diltiazem],0.858,1.04
Cc1nc(Nc2ncc(C(=O)Nc3c(C)cccc3Cl)s2)cc(N2CCN(CCO)CC2)n1 [dasatinib],0.608,0.815
COc1ccc(C2=N[C@@H](c3ccc(Cl)cc3)[C@@H](c3ccc(Cl)cc3)N2C(=O)N2CCNC(=O)C2)c(OC(C)C)c1 [Nutlin-3],0.825,0.413
O=C(NCCCCCCNC(=O)ON=C1CCCCC1)ON=C1CCCCC1,1.3,0.996
COc1cc2ncc(-c3ccccc3)nc2cc1OC,0.862 ± 0.058,0.955 ± 0.13
O=C(CCCCCN1C(=O)c2cccc3cccc(c23)C1=O)NO [Scriptaid],0.311,0.367
NNCCc1ccccc1 [Phenelzine],1.13,1.25
CNC(=N)NCCC[C@H](N)C(=O)O,0.909,0.974
CNCc1ccc(-c2[nH]c3cc(F)cc4c3c2CCNC4=O)cc1,0.686,0.746
C/C=C/C/C=C/CCC(=O)[C@H]1O[C@H]1C(N)=O [Cerulenin],1.4,1.03

SMILES,cell viability (ES2),cell viability (TOV-21G)
Cc1cc([N+](=O)[O-])ccc1NS(=O)(=O)c1cc(Cl)ccc1Cl,0.894,1.14
NC(=O)c1ccc(I)c([N+](=O)[O-])c1 [BSI-201 (Iniparib)],0.778,1.29
CC(ONC(=O)c1cc(C(F)(F)F)cc(C(F)(F)F)c1)C(=O)Nc1ccc(Cl)cc1 (stereo not given),1.24,1.21
COc1cc2ncnc(Nc3ccc(F)c(Cl)c3)c2cc1OCCCN1CCOCC1 [gefitinib],0.825,0.889
CC[C@@]1(O)C[C@H](O[C@H]2C[C@H](N(C)C)[C@H](O[C@H]3C[C@H](O)[C@H](O[C@H]4CCC(=O)[C@H](C)O4)[C@H](C)O3)[C@H](C)O2)c2c(cc3c(c2O)C(=O)c2c(O)cccc2C3=O)[C@H]1C(=O)OC [Aclarubicin],0.6,0.385
CS(=O)(=O)c1ccc(C(=O)Nc2ccc(Cl)c(-c3ccccn3)c2)c(Cl)c1 [Vismodegib],0.967,0.897
Cn1cnc2c(NCc3ccccc3)nc(NCCO)nc21 [Olomoucine],1.25 ± 0.25,1.27 ± 0.17
CO[C@H]1C[C@@H]2CC[C@@H](C)[C@@](O)(O2)C(=O)C(=O)N2CCCC[C@H]2C(=O)O[C@H]([C@H](C)C[C@@H]2CC[C@@H](OCCO)[C@H](OC)C2)CC(=O)[C@H](C)/C=C(\C)[C@@H](O)[C@@H](OC)C(=O)[C@H](C)C[C@H](C)/C=C/C=C/C=C/1C [everolimus],1.02,0.831
O=C(c1cc(Cc2n[nH]c(=O)c3ccccc23)ccc1F)N1CCN(C(=O)C2CC2)CC1 [Olaparib],0.77,0.888
CC(C)(C)c1cc(O)ccc1O [t-Butylhydroquinone (BHQ)],0.939,1.11
N#C/C(=C(/N)Sc1ccccc1N)c1cccc(C(O)c2ccncc2)c1 (stereo not given) [MEK inhibitor I],0.866,0.898
OC[C@H]1NC[C@H](O)[C@@H](O)[C@@H]1O [Deoxynojirimycin],1.02,1.19
CC(C)n1nc(-c2cc3cc(O)ccc3[nH]2)c2c(N)ncnc21 [Torkinib],0.417,0.38
COc1ccc(COc2ccc(Cc3cnc(N)nc3N)cc2OC)cc1 [cFMS Receptor Tyrosine Kinase Inhibitor],0.942,1.01
C#Cc1cccc(Nc2ncnc3cc(OCCOC)c(OCCOC)cc23)c1 [erlotinib],0.7,0.487
NS(=O)(=O)c1ccc(Nc2nc(OCC3CCCCC3)c3[nH]cnc3n2)cc1,0.699,0.784
O=C1Cc2c([nH]c3ccc(Br)cc23)-c2ccccc2N1 [Kenpaullone],0.701 ± 0.11,0.468 ± 0.048
